One assay concerns NHEM-hTERT. The assay is described as follows: cell viability relative to DMSO control (fraction of DMSO control); higher = less cytotoxic, active = 0.5 or less. Particulars: 1 µM; 120 h. The essentials:
(§1)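 Three cell types were screened against 315 approved anti-cancer drugs from TargetMol, acoustically pre-spotted in 384-well plates at 1 µM in duplicate over 120 h: NHEM-hTERT immortalized melanocytes (2500/well), patient-derived Mel-DCC-11 and its resistant subline Mel-DCC-11-R (both 1500/well), all in 40 µl per well. The subline was tested alone and with 8 µM of its selecting drug. Viability, measured by luminescence, was normalised to vehicle controls and averaged across duplicates, with ATPlite 1step as the readout.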

The next assay deals with Mel-DCC-11-R. The assay is described as follows: cell viability relative to DMSO control (fraction of DMSO control); higher = less cytotoxic, active = 0.8 or less. The settings on record: 1 µM, 120 h. A digest of the protocol: as §1

Values without a mark were called inactive.

Consider `Oc1c(I)cc(Cl)c2cccnc12` [Clioquinol], for which the cell viability with NHEM-hTERT is 0.798; in the assay with Mel-DCC-11-R (vemurafenib co-treatment 0 µM), 0.866; in the assay on Mel-DCC-11-R (vemurafenib co-treatment 8 µM), 0.847.

For the compound `CC(=O)OCC(=O)[C@@]1(O)CC[C@H]2[C@@H]3CCC4=CC(=O)C=C[C@]4(C)[C@H]3[C@@H](O)C[C@@]21C` [Prednisolone-21-acetate], the cell viability with NHEM-hTERT was 0.931; in the assay with Mel-DCC-11-R (vemurafenib co-treatment 0 µM) it was 1.14; in the assay on Mel-DCC-11-R (vemurafenib co-treatment 8 µM), 1.04.

`Cc1nc2ccc(CN(C)c3ccc(C(=O)N[C@@H](CCC(=O)O)C(=O)O)s3)cc2c(=O)[nH]1` [Raltitrexed]: the cell viability was 1.03 in the assay with NHEM-hTERT, 1.16 in the assay on Mel-DCC-11-R (vemurafenib co-treatment 0 µM) and 1.09 in the assay with Mel-DCC-11-R (vemurafenib co-treatment 8 µM).

With `CN(C)C(=O)COC(=O)Cc1ccc(OC(=O)c2ccc(N=C(N)N)cc2)cc1.CS(=O)(=O)O` [Camostat mesilate], the cell viability with NHEM-hTERT is 0.975; with Mel-DCC-11-R (vemurafenib co-treatment 0 µM), 1.1; in the assay on Mel-DCC-11-R (vemurafenib co-treatment 8 µM), 1.21.

On to `CNC(=O)c1cc(Oc2ccc(NC(=O)Nc3ccc(Cl)c(C(F)(F)F)c3)c(F)c2)ccn1` [Regorafenib], for which the cell viability with NHEM-hTERT is 0.792; in the assay with Mel-DCC-11-R (vemurafenib co-treatment 0 µM), 0.909; in the assay on Mel-DCC-11-R (vemurafenib co-treatment 8 µM), 0.82.

On to `CNC(=O)c1ccccc1Sc1ccc2c(/C=C/c3ccccn3)n[nH]c2c1` [Axitinib], for which the cell viability in the assay with NHEM-hTERT is 0.879; in the assay with Mel-DCC-11-R (vemurafenib co-treatment 0 µM), 0.981; with Mel-DCC-11-R (vemurafenib co-treatment 8 µM), 1.03.

Take `Cl.NNc1nncc2ccccc12` [Hydralazine hydrochloride]: the cell viability in the assay on NHEM-hTERT is 1.12; in the assay with Mel-DCC-11-R (vemurafenib co-treatment 0 µM), 1.03; in the assay on Mel-DCC-11-R (vemurafenib co-treatment 8 µM) it was 1.19.

On to `COC(=O)N[C@H](C(=O)N1CC2(CC2)C[C@H]1c1ncc(-c2ccc3c(c2)C(F)(F)c2cc(-c4ccc5nc([C@@H]6[C@H]7CC[C@H](C7)N6C(=O)[C@@H](NC(=O)OC)C(C)C)[nH]c5c4)ccc2-3)[nH]1)C(C)C` [Ledipasvir], for which the cell viability is 1.26 in the assay on NHEM-hTERT, 1.13 in the assay with Mel-DCC-11-R (vemurafenib co-treatment 0 µM) and 0.51 (active) in the assay on Mel-DCC-11-R (vemurafenib co-treatment 8 µM).

As to `N.N.O=C([O-])C[O-].[Pt+2]` [Nedaplatin], the cell viability with NHEM-hTERT was 1.08; in the assay on Mel-DCC-11-R (vemurafenib co-treatment 0 µM), 1; with Mel-DCC-11-R (vemurafenib co-treatment 8 µM), 1.18.

Regarding `CS(=O)(=O)c1ccc(C(=O)Nc2ccc(Cl)c(-c3ccccn3)c2)c(Cl)c1` [Vismodegib], the cell viability is 0.961 in the assay on NHEM-hTERT, 0.807 in the assay on Mel-DCC-11-R (vemurafenib co-treatment 0 µM) and 0.892 with Mel-DCC-11-R (vemurafenib co-treatment 8 µM).

On to `CC[C@]1(O)C[C@H]2CN(CCc3c([nH]c4ccccc34)[C@@](C(=O)OC)(c3cc4c(cc3OC)N(C=O)[C@H]3[C@@](O)(C(=O)OC)[C@H](OC(C)=O)[C@]5(CC)C=CCN6CC[C@]43[C@@H]65)C2)C1.O=S(=O)(O)O` [Vincristine sulfate], for which the cell viability in the assay with NHEM-hTERT was 0.642; in the assay with Mel-DCC-11-R (vemurafenib co-treatment 0 µM) it was 0.455 (active); in the assay with Mel-DCC-11-R (vemurafenib co-treatment 8 µM) it was 0.242 (active).

`Cc1nc(Nc2ncc(C(=O)Nc3c(C)cccc3Cl)s2)cc(N2CCN(CCO)CC2)n1.O` [Dasatinib monohydrate]: the results for the cell viability with NHEM-hTERT, in the assay on Mel-DCC-11-R (vemurafenib co-treatment 0 µM) and in the assay on Mel-DCC-11-R (vemurafenib co-treatment 8 µM) were 0.506, 1.65 and 1.54, respectively.

With `O=C(O)CCc1nc2ccccc2[nH]1` [Procodazole], the cell viability was 1.02 in the assay with NHEM-hTERT, 1.09 in the assay on Mel-DCC-11-R (vemurafenib co-treatment 0 µM) and 1 in the assay on Mel-DCC-11-R (vemurafenib co-treatment 8 µM).

On to `C/C=C1/NC(=O)[C@H]2CSSCC/C=C/[C@H](CC(=O)N[C@H](C(C)C)C(=O)N2)OC(=O)[C@H](C(C)C)NC1=O` [Romidepsin], for which the cell viability with NHEM-hTERT was 0.0685 (active); in the assay with Mel-DCC-11-R (vemurafenib co-treatment 0 µM) it was 0.0525 (active); with Mel-DCC-11-R (vemurafenib co-treatment 8 µM), 0.0432 (active).

As to `CCCCCCCCCCCCCCCCCCOCC(O)CO` (centres undefined) [Batyl alcohol], the cell viability is 1.07 with NHEM-hTERT, 0.92 with Mel-DCC-11-R (vemurafenib co-treatment 0 µM) and 0.995 with Mel-DCC-11-R (vemurafenib co-treatment 8 µM).

On to `O=C(CCCCCCNC(=O)c1cnc(N(c2ccccc2)c2ccccc2)nc1)NO` [Rocilinostat], for which the cell viability in the assay with NHEM-hTERT is 0.847; in the assay on Mel-DCC-11-R (vemurafenib co-treatment 0 µM) it was 0.681 (active); in the assay on Mel-DCC-11-R (vemurafenib co-treatment 8 µM) it was 0.644 (active).

Take `CCOc1cc2ncc(C#N)c(Nc3ccc(OCc4ccccn4)c(Cl)c3)c2cc1NC(=O)/C=C/CN(C)C` [Neratinib]: the cell viability was 0.732 in the assay on NHEM-hTERT, 1.31 with Mel-DCC-11-R (vemurafenib co-treatment 0 µM) and 0.643 (active) in the assay with Mel-DCC-11-R (vemurafenib co-treatment 8 µM).

For the compound `COc1ccc(-c2cc(=S)ss2)cc1` [Anethole trithione], the cell viability in the assay on NHEM-hTERT is 1.05; in the assay on Mel-DCC-11-R (vemurafenib co-treatment 0 µM), 1.04; in the assay on Mel-DCC-11-R (vemurafenib co-treatment 8 µM), 1.13.

As to `c1cn2cc(-c3ccc4cn[nH]c4c3)nc(Nc3ccc(N4CCOCC4)cc3)c2n1` [Entospletinib], the cell viability is 0.558 in the assay on NHEM-hTERT, 0.904 in the assay with Mel-DCC-11-R (vemurafenib co-treatment 0 µM) and 0.877 in the assay with Mel-DCC-11-R (vemurafenib co-treatment 8 µM).

Turning to `COc1cc(C[C@H]2C(=O)OC[C@@H]2Cc2ccc(OC)c(OC)c2)ccc1O` [Arctigenin], the cell viability with NHEM-hTERT is 1.21; in the assay on Mel-DCC-11-R (vemurafenib co-treatment 0 µM), 1.01; with Mel-DCC-11-R (vemurafenib co-treatment 8 µM), 0.855.

On to `N#CC[C@H](C1CCCC1)n1cc(-c2ncnc3[nH]ccc23)cn1` [(R)-Ruxolitinib], for which the cell viability with NHEM-hTERT was 1.1; in the assay on Mel-DCC-11-R (vemurafenib co-treatment 0 µM) it was 0.967; in the assay with Mel-DCC-11-R (vemurafenib co-treatment 8 µM) it was 1.03.

On to `C[C@H](Nc1ncnc2nc[nH]c12)c1cc2cccc(Cl)c2c(=O)n1-c1ccccc1` [Duvelisib], for which the results for the cell viability with NHEM-hTERT, in the assay on Mel-DCC-11-R (vemurafenib co-treatment 0 µM) and in the assay on Mel-DCC-11-R (vemurafenib co-treatment 8 µM) were 0.912, 1.21 and 0.864, respectively.

As for `C[C@@H](Oc1cc(-c2cnn(C3CCNCC3)c2)cnc1N)c1c(Cl)ccc(F)c1Cl` [Crizotinib], the cell viability was 0.986 with NHEM-hTERT, 1.16 in the assay on Mel-DCC-11-R (vemurafenib co-treatment 0 µM) and 0.825 with Mel-DCC-11-R (vemurafenib co-treatment 8 µM).
